Compound activity: PubChem, National Center for Advancing Translational Sciences (NCATS)
Rows were chosen to be rich in hits. Some 0.44% of all compounds tested hit in one or more screens of this group.
p53 reactivation – qHTS assay for re-activators of p53 using a Luc reporter | Potency, µM (doses to about 92.2 µM), actives largely listed as activators | 0.063% of 320,000 active | H1299 p53-A138V BP100-luciferase reporter, luminescence, 24 h | AID 504706, 2011; note: nearly all actives have a fitted effect of over 45% in size
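H1299 (p53-null), stable ts p53-A138V + BP100-Luc; 1000 cells/well, Opti-MEM/10% FBS; cpd 4 pt, 1:5; 24 h, 37 deg C, 5% CO2; detection reagent 10 min RT; luminescence.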
Pin1 inh – qHTS Assay to Find Inhibitors of Pin1; Peptidyl-prolyl cis-trans isomerase NIMA-interacting 1 (Homo sapiens), Q13526; Pin1 FP peptide displacement, HiFluor488, 10 min; Potency, µM (doses to about 115 µM), actives largely listed as inhibitors; 0.009% of 390,000 active; AID 504891, 2011; active = well fitted inhibition curve with a large enough effect in the polarisation, with a control signal flat, not every such curve was filed as active; inconclusive = small, poorly fitted or top-dose-only effect, or effect the other way, or a change in a side signal; inactive = no such curve, though single readings can be large or run the other way; the % refers to the polarisation
Giardia killer – Small Molecules that selectively kill Giardia lamblia: qHTS. Giardia lamblia trophozoite viability. activity change, % at 7.66 µM, hits read low. 0.15% of 340,000 active. AID 540267, 2011; in the data active = activity change below about -80%; inconclusive = between about -30% and that limit;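 note: parasites exposed to compound for two days anaerobically before the ATP read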
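Compounds were tested on trophozoites seeded at 100 cells/well and held 48 hrs at 37 deg C anaerobically. An ATP-based luminescent kit measured the remaining live cells.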
PI4K2A block – qHTS for small molecular inhibitors of PI4K2A; AID 1346378, 2018; activity change, negative = inhibition, % at 76.9 µM; purified PI4K2A, ADP-Glo luminescence, 1 h; stronger effect = lower value; Phosphatidylinositol 4-kinase type 2-alpha (Homo sapiens), Q9BTU6; 0.13% of 420,000 active; in the data active = activity change below about -50%; inconclusive = mostly about -30% to -49%
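ADP-Glo luminescence measured ADP generated by PI4K2A enzyme (4 ug/mL before mixing) with 1.2 mM PI substrate (pre-mix) and 300 microM ATP (pre-mix). Tris pH7.5 buffer with MgCl2, Triton X-100; 1 h reaction at ambient temperature.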
B2AR arrestin – qHTS assay of beta-arrestin-biased ligands of beta2-adrenergic receptor; Beta-2 adrenergic receptor (Homo sapiens), P07550; beta-arrestin recruitment to beta2AR, cell-based reporter; Potency, µM (highest dose often 46.1 µM), usual class: activators; 0.02% of 330,000 active; note: nearly all actives have a fitted effect of over 65% in size
Target sequence (P07550 whole entry, looked up): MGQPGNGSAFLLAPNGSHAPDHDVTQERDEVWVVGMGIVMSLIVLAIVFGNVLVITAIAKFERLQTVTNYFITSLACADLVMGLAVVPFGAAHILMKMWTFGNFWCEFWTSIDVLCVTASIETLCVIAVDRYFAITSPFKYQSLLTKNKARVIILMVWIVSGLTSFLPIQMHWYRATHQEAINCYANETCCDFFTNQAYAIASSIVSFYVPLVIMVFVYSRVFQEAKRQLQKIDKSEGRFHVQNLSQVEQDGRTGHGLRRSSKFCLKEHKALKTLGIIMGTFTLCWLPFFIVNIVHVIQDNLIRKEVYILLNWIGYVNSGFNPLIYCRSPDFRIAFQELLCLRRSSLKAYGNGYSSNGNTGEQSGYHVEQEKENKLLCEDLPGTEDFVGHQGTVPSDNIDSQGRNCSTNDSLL
Epigenetic derep – Quantitative High-Throughput Screen for Regulators of Epigenetic Control; Potency, µM (top dose mostly 53.9 µM), hits mostly activators; 0.2% of 280,000 active; murine LDR cells, GFP reporter derepression, 30 h; note: nearly all actives have a fitted effect of over 60% in size
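Reporter derepression read as number of fluorescent GFP-positive objects, 20-120 um in size, counted by laser-scanning cytometer. Mouse LDR line with an epigenetically silenced CMV-GFP locus; compound incubation 30 h, 37 C.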
Large screens that a line does not name were inactive. Unless noted, calls come from the whole dose curve; as a rule, active = well fitted curve in the direction sought with a large enough effect; inconclusive = small, poorly fitted or top-dose-only effect, or another doubt; inactive = no such curve, though single readings can be large; an effect the other way counts as inactive or inconclusive.

CCCCCCCCCCCCCCCCCC(=O)NCCc1ccc(O)c(O)c1	Epigenetic derep 11µM (no result: p53 reactivation, Pin1 inh, Giardia killer, PI4K2A block, B2AR arrestin)
Cc1csc(NC(=O)Nc2cccc(Cl)c2)n1	p53 reactivation 28µM
Cc1cc(N/N=C/c2ccc([N+](=O)[O-])o2)nc2ccccc12	Pin1 inh inconclusive, Giardia killer -82, Epigenetic derep 6.3µM
O=C(N/N=C/c1ccc([N+](=O)[O-])o1)c1cc(-c2ccncc2)nc2ccccc12	Pin1 inh inconclusive
CC(Oc1cccnc1[N+](=O)[O-])C(=O)Nc1ccc(F)cc1 (stereo not drawn)	Giardia killer inconclusive (no result: Epigenetic derep)
CSc1ccc(/C=C/C(=O)Nc2ccccc2)cc1	p53 reactivation inconclusive, Giardia killer inconclusive, PI4K2A block -52
O=C(Nc1cccc(Cl)c1)Nc1nc(-c2ccccc2)cs1	none
COc1ccc(N2CCCC2)c(NC(=O)c2ccc([N+](=O)[O-])o2)c1	p53 reactivation inconclusive, Pin1 inh inconclusive, Giardia killer -86 (no result: Epigenetic derep)
CCC(=O)N1CCN(c2ccc(NC(=O)c3ccc([N+](=O)[O-])o3)cc2)CC1	Giardia killer inconclusive, Epigenetic derep inconclusive
O=C(Nc1ccc(N2CCCC2)c(Cl)c1)c1ccc([N+](=O)[O-])o1	Giardia killer inconclusive
COc1ccccc1-[n+]1c(C)cc(/C=C2\Sc3ccccc3N2C)cc1C	p53 reactivation inconclusive, Pin1 inh inconclusive, Epigenetic derep 7.9µM
O=C(Nc1ccc(N2CCN(C(=O)c3ccc(Cl)cc3)CC2)cc1)c1ccc([N+](=O)[O-])o1	Giardia killer -87, Epigenetic derep inconclusive
CCC(C)n1c(NC(=O)c2ccccc2)c(C#N)c2nc3ccccc3nc21 (stereo not drawn)	Pin1 inh inconclusive, PI4K2A block -56, Epigenetic derep 20µM
O=c1cc(-c2ccccc2Cl)oc2c(NS(=O)(=O)c3cc(Cl)cc(Cl)c3O)ccc(O)c12	Pin1 inh 22µM
CCCOc1ccc2cc(-c3ccccn3)c(=O)oc2c1	Giardia killer inconclusive, PI4K2A block -61
N#Cc1c(NC(=O)c2ccc(Br)o2)n(-c2ccccc2)c2nc3ccccc3nc12	PI4K2A block -52
O=C(O)c1ccc(-c2noc(-c3ccccc3F)n2)cc1	PI4K2A block -68 (no result: p53 reactivation, B2AR arrestin, Epigenetic derep)
COc1cccc(CN2C(=O)c3ccccc3NC2c2ccc(OC)c(COc3ccc(NC(C)=O)cc3)c2)c1 (stereo not drawn)	none (no result: p53 reactivation, Giardia killer, PI4K2A block, B2AR arrestin, Epigenetic derep)
Cc1onc(-c2ccccc2)c1C(=O)Cl	none (no result: p53 reactivation, Pin1 inh, Giardia killer, B2AR arrestin, Epigenetic derep)
COc1ccc(C2Nc3ccccc3C(=O)N2Cc2ccccc2)cc1COc1ccc(C)cc1 (stereo not drawn)	none (no result: p53 reactivation, Giardia killer, PI4K2A block, B2AR arrestin, Epigenetic derep)
COc1ccc(-[n+]2c(C)cc(/C=C3\Sc4ccccc4N3C)cc2C)cc1	Pin1 inh inconclusive, Epigenetic derep 3.2µM
Cc1cccc(NC(=O)c2ccc(NCCc3ccccc3)c([N+](=O)[O-])c2)c1	Pin1 inh inconclusive, Epigenetic derep 18µM
CS(=O)(=O)N1CCN(c2ccc(NC(=O)c3ccc([N+](=O)[O-])o3)cc2)CC1	Giardia killer -81, Epigenetic derep inconclusive
O=C(N/N=C/c1ccc([N+](=O)[O-])o1)c1cc(-c2ccc(-c3ccccc3)cc2)nc2ccccc12	Giardia killer -98
CCCCCCCC/C=C\CCCCCCCC(=O)NCCc1ccc(O)c(O)c1	Pin1 inh inconclusive, Epigenetic derep inconclusive
CC(=O)c1ccc(O)c(C(N)=O)c1	none (no result: p53 reactivation, Pin1 inh, Giardia killer, B2AR arrestin, Epigenetic derep)
CCCC(=O)N1CCN(c2ccc(NC(=O)c3ccc([N+](=O)[O-])o3)cc2)CC1	Giardia killer -82, Epigenetic derep inconclusive
O=c1c2ccccc2nc2sc(Nc3cccc(N4CCNCC4)c3)nn12	none (no result: p53 reactivation, Giardia killer, PI4K2A block, B2AR arrestin, Epigenetic derep)
Cc1ccc(-c2cc(C(=O)N/N=C/c3ccc([N+](=O)[O-])o3)c3ccccc3n2)o1	Pin1 inh inconclusive, Giardia killer -92 (no result: Epigenetic derep)
CC(Oc1cccnc1[N+](=O)[O-])C(=O)Nc1cccc(Cl)c1 (stereo not drawn)	Giardia killer -87 (no result: Epigenetic derep)
